Measured values: PubChem BioAssay AID1626 (SRMLSC, 2009)
Screen size: about 220,000 compounds; about 2,000 (0.91%) were called active. Inconclusive results (about 2%) are left out. Cut-off read from the data, not from the text of the source: inconclusive = inhibition above about 80% without an active follow-up result; inactive = below that; test concentration not stated here. These entries were drawn from the full list. Entries with a potency or affinity are not part of this list.

Experiment: M. tuberculosis H37Rv growth inhibitors, H37Rv strain (AID 1626);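 note: bacteria incubated seven days before Alamar blue readout; 0% = bacteria only wells and 100% = bacteria with antibiotic wells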
Settings: active compounds read high, concentration not given here

| SMILES | inhibition |
| --- | --- |
| COc1ccccc1-n1c(SCC(=O)Nc2ccccc2C)nc(O)cc1=O | -5.47% (inactive) |
| NNC(=O)[C@H]1C[C@@H]1c1ccccc1 | -1.45% (inactive) |
| Cc1ccc(SC(C)c2nc(-c3ccncc3)no2)cc1 (configuration not stated) | 3.66% (inactive) |
| O=C(Cc1ccc(Cl)c(Cl)c1)Nc1ccc2[nH]c(=O)[nH]c2c1 | -1.82% (inactive) |
| Clc1ccc(C(c2ccccc2)N2CCNCC2)cc1 (configuration not stated) | 0.35% (inactive) |
| COc1cc(/C=C/C(=O)O)ccc1O | -3.73% (inactive) |
| CCOc1cc(/C=C/c2ccc3cccc([N+](=O)[O-])c3n2)ccc1O | -4.71% (inactive) |
| Cc1ccc(NC(=S)N(Cc2ccccc2)C(C)C)cc1 | -1.3% (inactive) |
| CCCc1cc(=O)[nH]c(SCC(=O)Nc2ccc3c(c2)CCC3)n1 | 7.3% (inactive) |
| CCC(C)c1c(O)nc(SCC(=O)Nc2ccccc2)[nH]c1=O (configuration not stated) | -5.09% (inactive) |
| O=C(CSc1nc(O)cc(=O)[nH]1)Nc1ccc2c(c1)CCC2 | 6.46% (inactive) |
| Nc1cc(=O)[nH]c(SCC(=O)Nc2ccc3c(c2)CCC3)n1 | 4.78% (inactive) |
| CCN(CC)C(=O)C(=O)Nc1ccc(Oc2ccccc2)cc1 | 14.4% (inactive) |
| CCNCc1ccc(OCc2ccccc2F)c(OC)c1 | 6.78% (inactive) |
| COc1cccc(CNCCc2c[nH]c3ccccc23)c1OCc1ccccc1 | 52.7% (inactive) |
| COc1cccc(CNCCc2c[nH]c3ccccc23)c1OCc1ccc(F)cc1 | 28.9% (inactive) |
| COc1cc(CNCCCCO)ccc1OCc1ccccc1F | 0.63% (inactive) |
| O=C(NCCc1ccccc1)C1CC(=O)N(C2CCCCCC2)C1 (configuration not stated) | -3.62% (inactive) |
| COC(=O)C1=C(c2ccccc2)C[C@@H]2CC[C@H]1N2C(=O)NCC1CC1 | -3.96% (inactive) |
| COC(=O)c1ccc(COC(=O)c2cnccn2)cc1 | 16.3% (inactive) |
| O=C(OCc1ccc(Cl)cc1)c1cnccn1 | 13.5% (inactive) |
| O=[N+]([O-])c1cccc(-c2noc(-c3cccs3)n2)c1 | 0.93% (inactive) |
| O=C(NCc1n[nH]c(=S)n1Cc1ccccc1)c1ccc(Cl)cc1Cl | 7.03% (inactive) |
| COc1cccc(C2c3c(oc4ccccc4c3=O)C(=O)N2c2ccccn2)c1 (configuration not stated) | -5.48% (inactive) |
| COc1cc(OC)c(S(=O)(=O)NCc2ccco2)cc1S(=O)(=O)NCc1ccco1 | 1.4% (inactive) |

| SMILES | inhibition |
| --- | --- |
| Cc1ccc(Cl)cc1NC(=O)COC(=O)c1ccc(N2CCCC2)c([N+](=O)[O-])c1 | -3.66% (inactive) |
| Cc1cccc(-n2cc(CN3CCN(Cc4nccn4C)CC3)c(-c3cccc(F)c3)n2)c1 | 27% (inactive) |
| CCN1CC(CN(C)Cc2cn(-c3cccc(C)c3)nc2-c2cccc(F)c2)CC1=O (configuration not stated) | 15.3% (inactive) |
| Cc1cccc(-n2cc(CN3CCN(c4ccccn4)CC3)c(-c3cccc(F)c3)n2)c1 | 15.4% (inactive) |
| Cc1ccc(-c2nn(-c3cccc(F)c3)cc2CN(Cc2nccn2C)C(C)C)o1 | 22.5% (inactive) |
| CCOC(=O)N1CCC(N(CCN(C)C)C(=S)Nc2cccc(OC)c2)CC1 | 10% (inactive) |
| CCn1ccnc1CNC(=O)c1cc(COc2ccc(F)cc2F)on1 | 13.2% (inactive) |
| CCCn1nnc(NC(=O)c2ccc(-c3cccc(Cl)c3)o2)n1 | 0.76% (inactive) |
| CCc1nnc(NC(=O)c2ccc(-c3ccc(Cl)cc3)o2)s1 | 3.33% (inactive) |
| CC(=O)N1CCN(C(=S)c2ccc(-c3ccc(Cl)cc3)o2)CC1 | 4.85% (inactive) |
| O=C(NC1=NCCS1)c1cc2ccccc2o1 | -1.2% (inactive) |
| CCn1nnc(NC(=O)Cc2ccc(Cl)cc2)n1 | -0.3% (inactive) |
| COc1ccccc1NC(=S)NC(=O)c1ccc(-c2ccc(Cl)cc2)o1 | 79.3% (inactive) |
| CCOC(=O)c1cc(CC)sc1N1C(=O)CC(Sc2ncccc2C(=O)O)C1=O (configuration not stated) | 2.89% (inactive) |
| Cc1ccc(S(=O)(=O)N(C)C)cc1NC(=O)C1CCC1 | -2.34% (inactive) |
| CCOc1ccc(N(CC(=O)Nc2c(C)cccc2C)S(=O)(=O)c2c(C)[nH]c(=O)[nH]c2=O)cc1 | 7.56% (inactive) |
| CC(C)Cn1c(N2CCN(C(=O)c3cccs3)CC2)nc2ccccc21 | -13.3% (inactive) |
| CCn1c(N2CCN(C(=O)/C=C/c3ccccc3)CC2)nc2ccccc21 | 0.45% (inactive) |
| CCOc1ccc(CC(=NCCc2ccccc2)C2=C(O)CC(C)(C)CC2=O)cc1OCC | 6.31% (inactive) |
| CCn1c(SCC(=O)Nc2ccc3c(c2)OCCO3)nnc1-c1c[nH]c2ccccc12 | -6.16% (inactive) |
| O=C(Nc1nnc(-c2cccs2)o1)c1ccco1 | 71.2% (inactive) |
| O=C(Nc1nn[nH]n1)c1cccc(Oc2ccccc2)c1 | -4.2% (inactive) |
| O=C(Nc1cccc(C(F)(F)F)c1)c1cc(-c2cccs2)on1 | -6.91% (inactive) |
| COc1cccc(C(=O)Nc2nnc(-c3cccs3)s2)c1 | 8.53% (inactive) |
| CCCCNc1ccc(S(N)(=O)=O)cc1[N+](=O)[O-] | -3.02% (inactive) |

| SMILES | inhibition |
| --- | --- |
| COC(=O)C1C(O)=C(C=Nc2ccccc2)C(=O)CC1(C)C (configuration not stated) | 18% (inactive) |
| COC(=O)C1C(O)=C(C=Nc2cccc3ccccc23)C(=O)CC1(C)C (configuration not stated) | 55% (inactive) |
| CC1CCN(C(=O)c2ccc(N3CC4CC(C3)c3cccc(=O)n3C4)c([N+](=O)[O-])c2)CC1 (configuration not stated) | -2.48% (inactive) |
| Nc1cc(=O)[nH]c(SCC(=O)Nc2ccccc2Sc2ccccc2)n1 | 0.31% (inactive) |
| Nn1c(SCc2ccc(F)cc2)nnc1-c1cccnc1 | 0.75% (inactive) |
| Cc1ccc2nc(N=C(N)N)nc(C)c2c1 | 8.48% (inactive) |
| Cc1cc(C)c2nc(/N=C(\N)NC(=O)c3ccccc3)nc(C)c2c1 | 5.97% (inactive) |
| Cc1nc(/N=C(\N)Nc2ccccc2)nc2ccccc12 | -4.15% (inactive) |
| CCCC(=O)N/C(N)=N/c1nc(C)c2cc(C)ccc2n1 | 31.5% (inactive) |
| O=C(NCCNC(=O)c1ccc([N+](=O)[O-])cc1)c1ccncc1 | -5.65% (inactive) |
| O=S(=O)(Nc1cccc2cn[nH]c12)c1ccc(F)cc1 | -1.2% (inactive) |
| CC(=O)NCCOc1ccc2oc3ccccc3c2c1 | 14.2% (inactive) |
| C/C(=N\OCC(=O)NC12CC3CC(CC(C3)C1)C2)c1cc2ccccc2o1 | 24.4% (inactive) |
| O=C(c1ccccc1)N1CCCC(C(=O)N2CCN(c3ccccc3)CC2)C1 (configuration not stated) | -13.7% (inactive) |
| OC(COCC(F)(F)C(F)(F)C(F)(F)C(F)F)Cn1c2ccccc2c2ccccc21 (configuration not stated) | 47.2% (inactive) |
| CC(=O)N(C)c1ccc(OCC(O)Cn2c3ccc(Cl)cc3c3cc(Cl)ccc32)cc1 (configuration not stated) | -0.39% (inactive) |
| CCn1c(SCC(=O)Nc2nc(C)cs2)nnc1-c1cccnc1 | 10.4% (inactive) |
| O=C(NCc1cccnc1)c1ccc(-c2ccc(Cl)cc2)o1 | -1.29% (inactive) |
| O=C(NCc1cccnc1)/C(=C/c1ccc(-c2cccc(Cl)c2)o1)S(=O)(=O)c1ccccc1 | 56.8% (inactive) |
| CCC(=O)Nc1nonc1-c1nc2ccccc2n1Cc1cccc2ccccc12 | 20.3% (inactive) |
| CCS(=O)(=O)c1nc2ccccc2n1Cc1ccccc1Cl | 0.3% (inactive) |
| CC(=O)NCCCc1nc2ccccc2n1Cc1ccccc1C | -3.1% (inactive) |
| CCn1c(NCc2ccccc2Cl)nc2ccccc21 | 1.72% (inactive) |
| CC(=O)NCc1nc2ccccc2n1Cc1ccccc1C | -1.94% (inactive) |
| Cc1ccccc1Cn1c(C(C)O)nc2ccccc21 (configuration not stated) | 1.24% (inactive) |

| SMILES | inhibition |
| --- | --- |
| CC(=O)NCCc1nc2ccccc2n1Cc1ccccc1 | 2.23% (inactive) |
| CC(=O)Nc1nc2ccccc2n1CCN(C)C | -1.12% (inactive) |
| Cc1cc(C)c(C(=O)Nc2ccc(Br)c(C(F)(F)F)c2)c(C)c1 | 50.8% (inactive) |
| C=CCN(C(=O)CNC(=O)c1ccco1)C(C(=O)NC1CCCCC1)c1ccccc1 (configuration not stated) | -3.02% (inactive) |
| COc1ccc2nc3sc(C(=O)NCCN4CCc5ccccc5C4)cc3cc2c1 | 11.3% (inactive) |
| Cn1c(CCNC(=O)OC(C)(C)C)n[nH]c1=S | -7.46% (inactive) |
| CC12CCC(C(=O)Nc3ccccc3N3CCOCC3)(CC1=O)C2(C)C (configuration not stated) | -3.66% (inactive) |
| COc1cccc(N=Cc2c[nH][nH]c2=O)c1 | -5.96% (inactive) |
| O=c1[nH][nH]cc1C=Nc1ccc(Cl)cc1 | 4.25% (inactive) |
| C/[N+]([O-])=C/c1c(OCc2ccc(Cl)cc2Cl)ccc2ccccc12 | 10.9% (inactive) |
| Cc1c(C(=O)Nc2ccc(F)cc2)c2ccccn2c1CCc1ccncc1 | 1.73% (inactive) |
| Cc1ccc(C)c(Cn2c(=O)n(CCC(=O)NCc3ccco3)c(=O)c3sccc32)c1 | -2.02% (inactive) |
| O=C1CC(c2ccco2)CC2=C1C(c1ccccc1)n1nc(C(F)(F)F)nc1N2 (configuration not stated) | 2.19% (inactive) |
| CCOC(=O)c1sc(NC(=O)COC(=O)CNC(=O)C2CCCCC2)c(C(=O)OCC)c1C | -1.65% (inactive) |
| O=C(COc1nc2ccccc2nc1N1CCOCC1)NC1CCCCC1 | 5.49% (inactive) |
| CC(=O)Nc1ccc(S(=O)(=O)N2CCN(c3nnnn3-c3ccccc3)CC2)cc1 | -0.88% (inactive) |
| O=S(=O)(CS(=O)(=O)c1ccc(Cl)cc1)c1ccc(Cl)cc1 | 6.17% (inactive) |
| c1ccc(-c2cc(-c3nc(-c4ccccn4)no3)c3ccccc3n2)cc1 | 9.71% (inactive) |
| c1ccc(-c2nc(C3CCCCC3)no2)cc1 | 3.47% (inactive) |
| O=C(CN1CCCCC1)c1ccc(OC(F)F)cc1 | -5.74% (inactive) |
| c1ccc(N2CCCCC2)c(Nc2nc3ccccc3n3cnnc23)c1 | 14.3% (inactive) |
| c1ccc(N2CCOCC2)c(Nc2nc3ccccc3n3cnnc23)c1 | 8.42% (inactive) |
